Compound activity as filed in PubChem.
OPRM1-OPRD1 inv: inverse agonists of human mu-delta opioid receptor heterodimerization; P35372+P41143; cell-based MOR-DOR heterodimer luminescence, inverse agonism; inhibition, % at 9.3 µM; 340,000 compounds, 0.21% hits; AID 504357; in the data active = inhibition above about 22%, passing the limit was not always enough;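 note: 0% = cells with DMSO and 100% = wells without cells with DMSO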
HTR5A ag: activates human HTR5A in OPRM1-OPRD1 agonist counter-screen | P47898 | HTR5A agonist assay, luminescence, cell-based | activation, % at 9.3 µM | 340,000 compounds, 0.61% hits; in the data active = activation mostly above about 9.5%, no sharp cut-off; inactive = mostly below about 7.6%;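 note: 0% = cells with vehicle only and 100% = reference agonist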
Target sequence (P47898 whole entry, looked up): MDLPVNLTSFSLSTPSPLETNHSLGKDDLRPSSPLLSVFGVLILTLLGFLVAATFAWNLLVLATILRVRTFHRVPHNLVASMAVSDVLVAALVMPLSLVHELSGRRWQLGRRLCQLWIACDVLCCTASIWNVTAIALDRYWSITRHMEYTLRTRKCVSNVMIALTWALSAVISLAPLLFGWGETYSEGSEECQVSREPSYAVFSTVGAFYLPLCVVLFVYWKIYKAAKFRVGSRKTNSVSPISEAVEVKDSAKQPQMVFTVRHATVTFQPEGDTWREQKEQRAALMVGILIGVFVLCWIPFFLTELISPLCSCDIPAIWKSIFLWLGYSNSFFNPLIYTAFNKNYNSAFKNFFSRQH
MOR-DOR ag: OPRM1-OPRD1 heterodimerization agonism. activation, % at 9.3 µM. AID 504326. P35372+P41143. cells, luminescence. 340,000 compounds, 0.3% hits;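 note: 0% = vehicle-treated cells and 100% = reference agonist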
HTR5A inv ag: inverse agonist of human HTR5A in OPRM1-OPRD1 counter-screen; HTR5A cell line, luminescence, inverse agonism; inhibition, % at 9.3 µM; 340,000 compounds, 0.083% hits; in the data active = inhibition mostly above about 23%, no sharp cut-off; inactive = mostly below about 18%;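 note: 0% = cells with DMSO and 100% = no-cell wells with DMSO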
MOR-DOR ag conf: confirmation of human OPRM1-OPRD1 heterodimerization agonists; activation, % at 9.3 µM; shares compounds with MOR-DOR ag; AID 504904; 830 compounds, 45% hits; cells, MOR-DOR heterodimerization, luminescence complementation;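 note: 0% = vehicle-treated cells and 100% = reference agonist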
HTR5A ag ctr2: HTR5A agonism, opioid heterodimer counter-screen | shares compounds with MOR-DOR ag | 830 compounds, 8% hits | HTR5A agonist counterscreen, cell luminescence | AID 504905 | activation, % at 9.3 µM; in the data active = activation above about 17%;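 note: 0% = vehicle-treated cells and 100% = reference agonist response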
* hit, by the source's call. A selection: hits, their analogues and other compounds. The true share with any hit is near 1.1%. Cut-off read from the data, not from the text of the source, unless noted: active = activation above about 18%; inactive = the rest.

`Cc1ccc(C(=O)NNC(=O)COc2ccc(Cl)cc2C)o1` gave OPRM1-OPRD1 inv 6.1, HTR5A ag -4.6, MOR-DOR ag -1.5 and HTR5A inv ag 11.7.
`COc1ccc(C(C(=O)NC2CCCCC2)N(C(=O)Cc2c[nH]c3ccccc23)c2ccc(NC(C)=O)cc2)cc1OC` (stereo not given) gave OPRM1-OPRD1 inv -114.5, HTR5A ag 2.8, MOR-DOR ag 26.3*, HTR5A inv ag -7.7, MOR-DOR ag conf 83.1* and HTR5A ag ctr2 -1.9.
For Cc1ccc(-c2nn(-c3cccc(F)c3)cc2CNCc2cccnc2)o1 the results were OPRM1-OPRD1 inv -132.7, HTR5A ag 2.0, MOR-DOR ag 26.1*, HTR5A inv ag -5.6, MOR-DOR ag conf 0.3 and HTR5A ag ctr2 2.9.
Screening CC(C)c1ccc2oc(=O)cc(CN3CCCCC3)c2c1 returned OPRM1-OPRD1 inv -32.7, HTR5A ag 0.6, MOR-DOR ag 6.9 and HTR5A inv ag -2.2.
For Cc1cccc(-n2ncc3c(NCc4ccc5c(c4)OCO5)ncnc32)c1 the results were OPRM1-OPRD1 inv -24.8, HTR5A ag 7.1, MOR-DOR ag 5.0 and HTR5A inv ag -36.5.
`Cc1ccc(NC(=O)c2nnn(CC(=O)Nc3ccc4c(c3)OCO4)c2N)cc1C` gave OPRM1-OPRD1 inv -115.9, HTR5A ag 7.7, MOR-DOR ag 23.1*, HTR5A inv ag -28.6, MOR-DOR ag conf 8.5 and HTR5A ag ctr2 4.0.
Screening CCc1ccc(C(=O)NNc2cc(Cl)cc(Cl)c2)cc1 returned OPRM1-OPRD1 inv -16.2, HTR5A ag -0.8, MOR-DOR ag 3.2 and HTR5A inv ag -8.0.
O=C1CCN(Cc2ccccc2)CCN1[C@H](COc1ccccc1)Cc1ccccc1 was read as OPRM1-OPRD1 inv -140.3, HTR5A ag 4.6, MOR-DOR ag 25.2*, HTR5A inv ag 6.9, MOR-DOR ag conf 25.0* and HTR5A ag ctr2 2.4.
For Cc1ccc(N=C2SC(C(=O)O)CC(=O)N2C)cc1C (stereo not given) the results were OPRM1-OPRD1 inv 10.5, HTR5A ag 3.6, MOR-DOR ag -2.0 and HTR5A inv ag 6.0.
Screening Cc1cc(NC(=O)CSc2ccc(-c3nc4cc(C)c(C)cc4[nH]3)cn2)no1 returned OPRM1-OPRD1 inv -105.9, HTR5A ag 3.6, MOR-DOR ag 19.9*, HTR5A inv ag -11.6, MOR-DOR ag conf 0.6 and HTR5A ag ctr2 12.1.
For COc1ccc(C2CC(c3ccc(OC)cc3)n3nc(NC(=O)c4cccs4)nc3N2)cc1 (stereo not given) the results were OPRM1-OPRD1 inv -134.2, HTR5A ag 1.1, MOR-DOR ag 25.8*, HTR5A inv ag -17.5, MOR-DOR ag conf 48.3* and HTR5A ag ctr2 2.2.
COc1ccc(C(CNc2ncnc3sccc23)N(C)C)cc1OC (stereo not given) was read as OPRM1-OPRD1 inv -154.2, HTR5A ag -0.1, MOR-DOR ag 20.5*, HTR5A inv ag 0.3, MOR-DOR ag conf 0.4 and HTR5A ag ctr2 25.0*.
Screening CCCC(NCC(O)COc1ccc(-c2ccccc2)cc1)c1ccccc1 (stereo not given) returned OPRM1-OPRD1 inv -119.8, HTR5A ag 11.5, MOR-DOR ag 22.0*, HTR5A inv ag 16.4, MOR-DOR ag conf 12.7 and HTR5A ag ctr2 7.8.
`CCCc1ccc2oc(C(=O)N3CCN(CCC(N)=O)CC3)c(C)c2c1` gave OPRM1-OPRD1 inv 7.4, HTR5A ag 0.8, MOR-DOR ag -1.5 and HTR5A inv ag -2.9.
`COc1cc(C(=O)N(CCc2ccccc2)C2=CC3CCC(C2)N3C)cc(OC)c1OC` (stereo not given) gave OPRM1-OPRD1 inv -75.3, HTR5A ag -4.6, MOR-DOR ag 18.1*, HTR5A inv ag 11.0, MOR-DOR ag conf 0.2 and HTR5A ag ctr2 -0.3.
Screening CC(C)c1ccccc1NC(=O)COC(=O)c1ccc(Cl)c(S(=O)(=O)N2CCCCCC2)c1 returned OPRM1-OPRD1 inv -20.8, HTR5A ag -2.8, MOR-DOR ag 3.8 and HTR5A inv ag 20.4.
`CN(C)S(=O)(=O)n1cc(/C=C(\NC(=O)c2ccccc2F)C(=O)NCCCn2ccnc2)c2ccccc21` gave OPRM1-OPRD1 inv 12.6, HTR5A ag 0.1, MOR-DOR ag -2.4 and HTR5A inv ag -8.6.
For Cc1ccc(Cn2ccsc2=NC(=O)COC(=O)c2ccc(NC(=O)CC#N)cc2)cc1 the results were OPRM1-OPRD1 inv 12.4, HTR5A ag 0.9, MOR-DOR ag -2.5 and HTR5A inv ag -9.3.
